Compound activity (PubChem BioAssay)
Sampled rows, rich in hits. Any-hit rate of the full collection: about 18%.
TDP1 inh: TDP1 (human) enzyme inhibition; Q9NUW8; recombinant TDP1, AlphaScreen DNA substrate cleavage; Potency, µM (titrated, usually from 130 µM), most hits filed as inhibitors; 0.28% of 350,000 active; also: nearly all actives have a fitted effect of over 40% in size
Target sequence (Q9NUW8 whole entry, looked up): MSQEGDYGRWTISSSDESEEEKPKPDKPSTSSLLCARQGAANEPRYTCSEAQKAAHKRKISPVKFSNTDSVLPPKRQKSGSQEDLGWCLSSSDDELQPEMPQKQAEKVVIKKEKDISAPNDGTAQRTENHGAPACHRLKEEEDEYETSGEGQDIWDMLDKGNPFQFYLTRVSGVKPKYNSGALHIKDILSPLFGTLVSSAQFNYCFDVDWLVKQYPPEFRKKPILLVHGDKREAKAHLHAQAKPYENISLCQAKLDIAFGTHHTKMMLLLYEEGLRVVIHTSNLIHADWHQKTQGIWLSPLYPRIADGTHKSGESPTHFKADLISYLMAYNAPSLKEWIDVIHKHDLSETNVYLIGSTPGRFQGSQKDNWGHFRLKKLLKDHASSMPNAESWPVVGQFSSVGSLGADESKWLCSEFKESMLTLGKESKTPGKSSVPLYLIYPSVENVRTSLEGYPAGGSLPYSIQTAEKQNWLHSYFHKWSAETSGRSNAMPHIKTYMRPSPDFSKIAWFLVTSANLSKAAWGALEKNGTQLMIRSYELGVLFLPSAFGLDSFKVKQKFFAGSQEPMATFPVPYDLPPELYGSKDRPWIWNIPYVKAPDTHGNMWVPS
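Signal: AlphaScreen proximity between streptavidin donor and anti-FITC acceptor beads on intact substrate. Reaction: Tdp1 1 nM, substrate 15 nM final, 5 min RT after 15 min compound preincubation.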
IL1B secr inh: inflammasome signaling inhibition, IL-1 beta readout. THP-1 LPS/ATP IL-1B secretion, AlphaLISA, 16 h; stronger effect = lower value. AID 743279. 4.7% of 360,000 active. activity change, % at 57.5 µM; in the data active = activity change below about -50%; inconclusive = mostly about -30% to -49%
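THP-1 cells pretreated 1 hr with compounds (up to 57.5 uM final), then stimulated with LPS (250 ng/mL final) plus ATP (1.25 mM final); secreted IL-1B measured by AlphaLISA after 16 hr, decreased signal indicating inhibition.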
TDP1 cell noCPT: qHTS for Inhibitors of human tyrosyl-DNA phosphodiesterase 1 (TDP1): qHTS in cells in absence of CPT; 15% of 420,000 active; DT40 Tdp1-/- hTDP1 cells, no CPT, ATP luminescence, 48 h; Potency, µM (titrated, usually from 46.2 µM), most hits filed as inhibitors; AID 686978, 2013; also: nearly all actives have a fitted effect of over 55% in size
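A cellular qHTS used chicken DT40 cells lacking endogenous Tdp1 but carrying stably transfected human TDP1. Compounds were applied without camptothecin, and cell growth kinetics were judged by ATP-dependent luminescence after ≥48 hr.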
TGFb inhibitor: TGF-b pathway inhibition; 1.2% of 410,000 active; HepG2 CAGA-GFP TGF-b/SMAD3 reporter, GFP fluorescence, 18 h; TGF-beta stimulated, 500 pg/mL final; Potency, µM (titrated, usually from 46.1 µM), most hits filed as inhibitors; also: nearly all actives have a fitted effect of over 65% in size
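Smad-responsive CAGA-GFP expression was quantified in HEPG2 cells exposed to compounds and 500 pg/mL final TGF-beta for 18 h at 37 degrees C; unstimulated wells defined full inhibition.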
DT40 TDP1 CPT: DT40-hTDP1 cell growth loss with CPT; chicken DT40 Tdp1-/-;hTDP1 cells + 20 nM CPT, ATP luminescence, 48 h; Potency, µM (top dose mostly 46.2 µM), usual class: inhibitors; 12% of 420,000 active; AID 686979; also: nearly all actives have a fitted effect of over 55% in size
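Chicken DT40 Tdp1-/- cells complemented with human TDP1, 400 cells/well, exposed to compounds plus 20 nM camptothecin for at least 48 h at 37 C; viability read as ATP content by CellTiter-Glo luminescence.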
HepG2 tox-1: HepG2 cytotoxicity, counter-screen for TGF-b inhibitors; HepG2 CAGA-GFP viability, ATP luminescence, 18 h; Potency, µM (doses to about 46.1 µM), actives largely listed as cytotoxic; 0.76% of 410,000 active
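HepG2 CAGA-GFP cells (1000/well, DMEM with 1% FBS) received compound, then TGF-beta at 500 pg/mL final, and were incubated 18 hours at 37 degrees C. Viability was read by CellTiter-Glo luminescence. Media-only wells were set as complete cell-killing and DMSO as no toxicity.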
TGFb confirm: TGF-b pathway inhibition, cherry-pick retest; shares compounds with TGFb inhibitor; HepG2 CAGA-GFP TGF-b reporter, GFP fluorescence, 18 h; cells stimulated with TGF-beta, 500 pg/mL; Potency, µM (top dose mostly 46.1 µM), hits mostly inhibitors; 63% of 1,600 active; AID 720534; also: nearly all actives have a fitted effect of over 65% in size
HepG2 tox-2: toxic to HepG2 cells in TGF-b counterscreen | shares compounds with TGFb inhibitor | HepG2 CAGA-GFP viability, ATP luminescence, 18 h; cells stimulated with TGF-beta, 500 pg/mL | Potency, µM (titrated, usually from 46.1 µM), most hits filed as inhibitors | 27% of 1,600 active | AID 720535; also: nearly all actives have a fitted effect of over 70% in size
CCL64 TGFb inh: TGF-b inhibition, CCL64 orthogonal assay; shares compounds with TGFb inhibitor; CCL64 CAGA-GFP reporter, TGF-b stimulated, GFP fluorescence, 18 h; Potency, µM (top dose mostly 46.1 µM), usual class: inhibitors; 41% of 1,600 active; AID 720536; also: nearly all actives have a fitted effect of over 65% in size
TGFb COP inh: TGF-b inhibition validated with COP promoter; Potency, µM (series often up to 46.1 µM), most hits filed as inhibitors; 3% of 1,600 active; shares compounds with TGFb inhibitor; HepG2 COP-GFP TGF-b reporter, GFP fluorescence, 18 h; cells stimulated by added recombinant TGF-beta; also: nearly all actives have a fitted effect of over 70% in size
Hits are given with their value; - = inactive; ? = inconclusive; . = no result shown; [ ] = another dose, or the depositor's remark. Unless noted, calls follow the shape of the dose curve; as a rule, active = well fitted curve in the direction sought with a large enough effect; inconclusive = small, poorly fitted or top-dose-only effect, or another doubt; inactive = no such curve, though single readings can be large; an effect the other way counts as inactive or inconclusive.

SMILES	TDP1 inh	IL1B secr inh	TDP1 cell noCPT	TGFb inhibitor	DT40 TDP1 CPT	HepG2 tox-1	TGFb confirm	HepG2 tox-2	CCL64 TGFb inh	TGFb COP inh
C[C@H](CO)N1C[C@H](C)[C@@H](CN(C)C(=O)Nc2ccc(C(F)(F)F)cc2)Oc2ccc(NS(=O)(=O)c3ccccc3)cc2C1=O	-	-	?	6.31µM	3.66µM	-	?	-	?	-
COc1cc(NC(=O)N2CCc3nc(Nc4cc(Cl)cc(Cl)c4)ncc3C2)cc(OC)c1OC	.	?	?	17.8µM	23.1µM	-	20.6µM	?	7.31µM	-
COCC(C)Nc1ncnc2c1cnn2-c1ccc(C)c(C)c1 (centres undefined)	-	.	?	-	?	-	.	.	.	.
CCCc1nnc2n1N=C(c1ccc(C)cc1)CS2	-	-	?	-	?	-	.	.	.	.
COc1ccc(CCNC(=O)c2ccc(CNS(=O)(=O)c3ccc(C(C)(C)C)cc3)cc2)cc1OC	-	-	?	-	?	-	.	.	.	.
Nc1ncnc2c1ncn2[C@@H]1O[C@H](CO)C[C@@H]1O	-	.	.	.	.	.	.	.	.	.
CCn1nc(C(=O)OC(C(=O)c2c[nH]c3ccccc23)c2ccccc2)c2ccccc2c1=O (centres undefined)	-	-	-	11µM	?	-	21µM	-	?	-
Cn1c(NCC2CCCCC2)nc2cc(-c3ccsc3)sc2c1=O	.	-	?	?	25.9µM	-	23.1µM	?	?	-
CCc1ccccc1NC(=O)c1ccc(OCc2c(C)noc2C)cc1	-	-	-	-	-	-	.	.	.	.
Cc1cc(C)c2nc(N3CCCC(C(=O)NCc4cccc(Cl)c4)C3)sc2c1 (centres undefined)	-	.	?	-	?	-	.	.	.	.
O=C(NCC1CC1)c1ccc(Nc2nc3ccc(Br)cc3[nH]2)cc1	-	-	?	10µM	?	-	?	?	?	-
CCOc1ccc(/C=N/Nc2ccccn2)cc1OC	-	-	?	-	-	-	.	.	.	.
NCCCNc1nc(N)c([N+](=O)[O-])c(NC2CCCCC2)n1	.	-	3.66µM	5.01µM	4.11µM	-	4.61µM	?	5.8µM	-
Cc1[nH]n(-c2ccccc2)c(=S)c1C=NCCCN=Cc1c(C)[nH]n(-c2ccccc2)c1=S	-	-97	-	0.56µM	?	-	-	-	-	-
CCO[C@H]1OC(C(=O)Nc2ccccc2)=C[C@@H](c2ccc(C(F)(F)F)cc2)[C@@H]1CCCO	-	-55.2	14.6µM	14.1µM	14.6µM	-	?	-	?	-
Cc1cc(C(=O)NCCc2ccc(Cl)cc2)c2c(C)nn(-c3ccccc3)c2n1	-	.	.	-	.	-	.	.	.	.
CCOCCn1ccc2c(OCC(=O)Nc3cccc(F)c3)cccc2c1=O	-	.	?	?	-	-	.	.	.	.
COc1ccccc1-c1nc2cc(C(=O)NC[C@H]3CCc4ccccc4O3)cc(NC(C)=O)c2n1C	.	.	-	.	-	.	.	.	.	.
COc1cc(O)cc(O)c1C(=O)/C=C/c1ccccc1	-	-106.1	14.6µM	14.1µM	14.6µM	-	20.6µM	?	?	-
CC(=O)NC(c1ccccc1)c1nc(-c2cccc(C#N)c2)cs1 (centres undefined)	.	-	?	-	?	-	.	.	.	.
CCOCCCNC(=O)CSc1nnc(-c2ccc(S(=O)(=O)N3CCCC3)cc2)n1C	-	-	-	-	-	-	.	.	.	.
CN(CC(=O)Nc1cccc(F)c1)CC(=O)N(C)CC(=O)Nc1ccccc1Br	-	-	?	-	-	-	.	.	.	.
CS/C(=N\S(=O)(=O)c1cccs1)Nc1ccc(F)c(Cl)c1	-	-	?	8.91µM	-	-	?	-	-	-
O=c1c2c(n3nnnc3n1Cc1ccccc1)-c1ccccc1CC21CCCC1	-	-	?	-	-	-	.	.	.	.
Clc1ccccc1Nc1nc(-c2ccncc2)nc2ccccc12	.	-	16.4µM	-	29.1µM	-	-	23.1µM	?	-
SMILES	TDP1 inh	IL1B secr inh	TDP1 cell noCPT	TGFb inhibitor	DT40 TDP1 CPT	HepG2 tox-1	TGFb confirm	HepG2 tox-2	CCL64 TGFb inh	TGFb COP inh
N#CC[C@H](Cc1ccccc1)N1CC[C@@H](O)CCC1=O	.	-	-	-	-	-	.	.	.	.
C[C@H](CO)N1C[C@H](C)[C@@H](CN(C)C(=O)Nc2ccc3c(c2)OCO3)Oc2ccc(NC(=O)C3CCCCC3)cc2C1=O	-	-	-	?	-	-	.	.	.	.
CCS(=O)(=O)N1CCC(C(=O)Oc2ccccc2Cl)CC1	.	-	-	-	-	-	.	.	.	.
CCOC(=O)c1c(NC(=O)CN2CCCCC2)sc2c1CCN(C(=O)OCC)C2	-	-86	?	11µM	?	-	13µM	?	18µM	-
CCC(=O)N1CCN(c2ccc(NC(=O)c3ccc([N+](=O)[O-])o3)cc2Cl)CC1	-	-107.0	5.17µM	7.94µM	0.82µM	-	3.66µM	9.2µM	20.6µM	-
C=CCn1c(COc2ccccc2F)nnc1SCC(=O)Nc1cc2oc3ccccc3c2cc1OC	-	-	?	?	?	-	?	-	?	-
CCO[C@@H]1OC(C(=O)NCc2ccccc2)=C[C@H](c2ccc(Br)cc2)[C@H]1CCCO	-	-	?	?	23.1µM	-	?	-	?	-
CC(C)c1c(C(=O)NCc2cccnc2)cnn1-c1nccc(-c2ccccc2F)n1	.	.	?	.	-[9.04 µM]	.	.	.	.	.
COc1ccc(CNC(=S)N/N=C/c2ccc(O)c(OC)c2)cc1	-	-	-	11.2µM	-	-	-	-	-	-
